# Screening data: PubChem, Broad Institute
# Most compounds without a hit are left out; they make up all but 3.1% or so of the library.
# SIRT5 block – sirtuin-5 (human) deacylase inhibition; Q9NXA8; Purified SirT5, succinyl-peptide AMC, trypsin-coupled fluorescence; inhibition, % at 15 µM; 330,000 tested, 1.1% active; in the data active = inhibition above about 15%
# Target sequence (Q9NXA8 whole entry, looked up): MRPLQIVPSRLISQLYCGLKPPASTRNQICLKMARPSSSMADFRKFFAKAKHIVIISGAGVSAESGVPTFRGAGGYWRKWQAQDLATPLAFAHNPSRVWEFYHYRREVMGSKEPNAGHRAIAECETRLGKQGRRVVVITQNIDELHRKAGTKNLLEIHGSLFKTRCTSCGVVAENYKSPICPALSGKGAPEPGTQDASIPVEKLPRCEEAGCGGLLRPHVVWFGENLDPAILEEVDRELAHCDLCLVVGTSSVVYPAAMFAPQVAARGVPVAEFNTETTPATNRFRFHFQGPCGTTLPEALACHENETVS
# CASP6 VEID inh – blocks human caspase-6 cleavage activity; P55212; purified caspase-6, Z-VEID-R110 cleavage fluorescence; inhibition, % at 12.5 µM; 350,000 tested, 0.53% active; AID 686996;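 active = mean inhibition across replicates at least about 35%, with every replicate also reaching that limit, limit read from the data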;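 also: 0% = median of neutral control wells and 100% = no fluorescence left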
# Target sequence (P55212 24-179 limits assumed): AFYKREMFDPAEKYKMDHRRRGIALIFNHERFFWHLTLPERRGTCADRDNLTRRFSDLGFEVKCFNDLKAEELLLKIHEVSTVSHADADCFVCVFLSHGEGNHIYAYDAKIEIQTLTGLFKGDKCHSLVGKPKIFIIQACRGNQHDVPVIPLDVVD
# Target sequence (P55212 194-293 limits assumed): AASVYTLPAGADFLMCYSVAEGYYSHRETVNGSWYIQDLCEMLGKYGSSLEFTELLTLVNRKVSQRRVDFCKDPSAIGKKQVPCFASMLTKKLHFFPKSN
# ERAP1 HTS inh – blocks human ERAP1 aminopeptidase activity | recombinant ERAP1, Leu-AMC fluorescence, 60 min | inhibition, % at 10.7 µM | 340,000 tested, 0.15% active | AID 652197;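 active = mean replicate inhibition of at least 30%, or all replicates individually reaching that 30% level; inactive = mean below 30% and not every replicate reaching it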;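 also: 0% = neutral control wells and 100% = L-leucinethiol positive control wells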
# FGF22 binding – binders of recombinant human FGF22 by thermal shift; AID 651658; Q9HCT0; activity (Tm shift, normalised), % at 9.99 µM; SYPRO orange fluorescence; percent of sucrose octasulfate shift, DMSO zero; 340,000 tested, 1.5% active;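 active = mean Tm shift, scaled 0 neutral to 100 positive control, at about 1.3% or above, every replicate too, limit read from the data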
# Starred values were filed as active, the others as inactive; . = not tested or not shown.
SMILES,SIRT5 block,CASP6 VEID inh,ERAP1 HTS inh,FGF22 binding
COc1ccccc1CNC(=O)C[C@H]1CC[C@H]2[C@@H](COC[C@@H](O)CN2C(=O)Nc2ccc(F)cc2)O1,2,3,-2,0
COc1ccccc1NC(=O)N[C@@H]1CC[C@@H](CCNC(=O)Cc2ccccn2)O[C@@H]1CO,-1,1,2,0
Cc1ccc(NC(=S)Nc2ccc(OC(F)F)c(Cl)c2)cc1F,-6,-1,0,43*
C[C@H](CO)N1C[C@H](C)[C@@H](CN(C)C(=O)c2ccccc2)Oc2ncc(C#CC3CC3)cc2C1=O,6,-2,2,0
CN(C)C(=O)C[C@@H]1CC[C@@H]2[C@@H](COc3ccc(NC(=O)c4ccc(F)c(F)c4)cc3C(=O)N2C)O1,6,0,-2,0
Cc1ccc(S(=O)(=O)N(C)C[C@@H]2OCCCC[C@H](C)Oc3ccc(NS(=O)(=O)c4ccc(F)cc4)cc3C(=O)N([C@H](C)CO)C[C@@H]2C)cc1,26*,2,0,0
CCC(CC)=NNc1ccc([N+](=O)[O-])cc1[N+](=O)[O-],0,-1,-2,43*
Cc1c(/C=N\NC(=O)c2c[nH]c3ccccc23)cnn1C,0,-3,1,44*
C[C@H]1CN([C@@H](C)CO)C(=O)c2cccc(NS(=O)(=O)c3cccs3)c2O[C@H]1CN(C)S(=O)(=O)c1ccc(F)cc1,-5,4,0,0
CCOC(=O)c1sc(-c2ccc(Br)cc2)cc1N,-5,-2,-2,0
C[C@H](CO)N1C[C@H](C)[C@@H](CN(C)Cc2ccc(Cl)c(Cl)c2)Oc2ccc(NC(=O)CCC(F)(F)F)cc2CC1=O,20*,1,3,0
C[C@@H](NC(=O)C[C@H]1C=C[C@H](NC(=O)C2CC2)[C@@H](CO)O1)c1ccccc1,17*,-2,-1,0
CCCNC(=O)OCc1cccnc1Sc1ccc(C)cc1,0,-1,-3,43*
C[C@H]1CN([C@@H](C)CO)S(=O)(=O)c2ccc(-c3ccncc3)cc2O[C@@H]1CN(C)C(=O)Nc1ccc(C(F)(F)F)cc1,2,-2,0,0
Cc1ccc(OCCCC(=O)Nc2ccc(S(N)(=O)=O)cc2)cc1,2,0,-1,43*
C#CCN1CCc2onc(-c3ccccc3OC)c2C1=O,-3,-1,-6,43*
Cc1ccc(OCC(=O)N/N=C2/SCC(=O)N2Cc2ccccc2)cc1,-1,-1,-3,0
CSc1ccc(C=NNc2ccc(S(=O)(=O)Nc3ccccc3C(=O)O)cc2[N+](=O)[O-])cc1,1,41*,-10,0
COCC(=O)N(C)C[C@@H]1Oc2cc(-c3ccc(F)cc3)ccc2S(=O)(=O)N([C@@H](C)CO)C[C@@H]1C,-3,0,2,0
CC=Cc1ccc2n(c1=O)C[C@@H]1[C@@H](CO)[C@H](C(=O)NC3CCC3)[C@H]2N1C(=O)c1ccccn1 (mixture of isomers),0,1,-2,0
NC(=O)C1CCN(c2oc(/C=C/c3ccc(F)cc3)nc2S(=O)(=O)c2ccccc2)CC1,-2,4,6,0
COc1ccccc1S(=O)(=O)N(C)C[C@@H]1Oc2cc(C#CCC3CCCC3)ccc2S(=O)(=O)N([C@@H](C)CO)C[C@@H]1C,17*,5,-1,0
CCCN(C)C[C@@H]1OCCCC[C@@H](C)Oc2ccc(NS(=O)(=O)c3ccccc3)cc2C(=O)N([C@@H](C)CO)C[C@@H]1C,.,0,0,0
C[C@H](CO)N1C[C@H](C)[C@H](CN(C)Cc2ccc(C(=O)O)cc2)Oc2cc(/C=C/c3ccccc3)ccc2S1(=O)=O,-1,1,-1,0
CC(=O)Nc1ccc(NC(=O)C(C)n2nc(C)c([N+](=O)[O-])c2C)cc1 (stereo not given),28*,-1,.,0
SMILES,SIRT5 block,CASP6 VEID inh,ERAP1 HTS inh,FGF22 binding
CC1=C(C(=O)OC(C)C)C(c2cn(-c3ccccc3)nc2-c2cccs2)NC(=O)N1 (stereo not given),0,0,-5,44*
O=C(C[C@@H]1C[C@H]2c3cc(NC(=O)Nc4ccc(C(F)(F)F)cc4)ccc3O[C@H]2[C@@H](CO)O1)NCCc1ccccc1,4,-1,2,0
COc1ccc(N2CCN(C(=O)CN(C)S(=O)(=O)c3cc(C)ccc3OC)CC2)cc1,19*,.,-2,.
CC(=O)NNC(=O)c1sc(=S)n2c1[nH]c(=O)c1sccc12,1,22,5,43*
COc1cccc(NS(=O)(=O)c2cc3[nH]c(=O)c(=O)[nH]c3cc2C)c1,2,2,-2,0
CCc1cc2c(nc1CC)CCCN2S(=O)(=O)c1ccccc1C,.,0,1,42
COc1ccccc1S(=O)(=O)N1CCN(S(=O)(=O)c2ccccc2C#N)CC1,91*,-3,-3,42
O=C(O)c1ccc(NC2=C/C(=N/S(=O)(=O)c3ccccc3)c3ccccc3C2=O)cc1,41*,99*,-1,-1
CO[C@H]1CN(C)C(=O)c2cc(NS(=O)(=O)c3ccc(Oc4ccccc4)cc3)ccc2OC[C@H](C)NC[C@H]1C,28*,1,-4,0
C=CCNC(=O)CC1C(=O)NCCN1Cc1c(F)cccc1Cl (stereo not given),32*,-1,5,0
C[C@@H]1CN([C@@H](C)CO)S(=O)(=O)c2ccc(C#Cc3ccc(F)cc3)cc2O[C@H]1CN(C)C(=O)NC1CCCCC1,19*,-4,2,0
NC(=S)NN=Cc1ccc(-c2ccc(S(=O)(=O)Nc3ncccn3)cc2)o1,46*,38*,2,0
CC1(C)CC(=O)C2=C(C1)NC1=C(C(=O)c3ccccc31)C2c1cccnc1 (stereo not given),9,2,-2,44*
CN1CCN(C(=O)C[C@@H]2CC[C@H]3[C@@H](COC[C@H](O)CN3C(=O)Nc3ccc(Cl)cc3)O2)CC1,-1,-3,1,0
CC(=O)N1CCCN(Cc2cn(-c3ccc(C)cc3)nc2-c2ccc(F)cc2)CC1,-1,-2,1,43*
CCCCCCN1CCN(C2CN(C3CCCCC3)S(=O)(=O)C2)CC1 (stereo not given),39*,-5,5,0
Nc1cccc(-c2cn3cccnc3n2)c1,0,1,2,43*
CCOC(=O)c1ccc2c(c1)n(CC)c(C)[n+]2CC,0,6,14,0
C[C@@H]1CN([C@@H](C)CO)S(=O)(=O)c2ccc(C#Cc3ccccc3)cc2O[C@H]1CN(C)C(=O)C1CC1,20*,1,3,-1
O=C(Cn1ccc2cc(S(=O)(=O)N3CCCCC3)ccc21)NCc1ccccc1F,-1,0,1,0
FC(F)(F)c1ccc(Oc2ccc3ccccc3c2Br)nc1,24*,0,-1,1
CCOC(=O)Nc1cccnc1Sc1ccc(Cl)cc1,-6,-1,7,0
CN(C)C(=O)C[C@@H]1CC[C@@H]2[C@@H](COc3ccc(NC(=O)C4CCCC4)cc3C(=O)N2C)O1,0,1,3,.
OCCC1CN(Cc2cccc3nccnc23)CCN1Cc1ccc(F)c(F)c1 (stereo not given),-1,-2,-2,44*
